Measurements as given in the supplement of paper PMC7858590.
± gives the standard deviation of the averaged measurements. The full ranking holds about 3,800 compounds; the median of “cell shape (eccentricity) Z-score vs DMSO control” is about 1.1, and the lowest 2% start at about -4.7. What follows is part of a selection rich in the lowest values, with near analogues and random picks from the rest.

Tested on: human monocyte-derived macrophages (M0)
Experiment: cell shape (eccentricity) Z-score vs DMSO control; higher = more elongated, M2-like morphology
Conditions: 20 µM; 24 h; macrophage state: M0 (M-CSF)

Row | SMILES | cell shape (Z-score)
1 | COc1cc2c(c(O)c1OC)C(=O)CC(c1ccc(O)cc1)O2 (stereo unspecified) | 0.892
2 | CCOc1ccc(Cc2cc([C@@H]3O[C@H](CO)[C@@H](O)[C@H](O)[C@H]3O)ccc2Cl)cc1 | -0.0179
3 | CC1(C)CC[C@@]2(C(=O)O[C@@H]3O[C@H](CO)[C@@H](O)[C@H](O)[C@H]3O)C(C1)C1=CCC3[C@@]4(C)CC[C@@H](O[C@@H]5O[C@H](C(=O)O)[C@@H](O[C@@H]6OC[C@@H](O)[C@H](O)[C@H]6O)[C@H](O)[C@H]5O)C(C)(C)C4CC[C@@]3(C)[C@]1(C)C[C@H]2O (stereo partly specified) | 1.81
4 | O=C(c1ccc(Nc2nccc(-c3cc4ccccc4s3)n2)cc1)N1CCC(N2CCCC2)CC1 | -4.98
5 | CC(Cc1ccc(O)c(O)c1)(NN)C(=O)O (stereo unspecified) | -0.173
6 | CC(C)Cn1cnc2c(N)nc3ccccc3c21 | 3.03
7 | CC1(CO)CC(O)CC2(C)C3=C(CCC12)C(=O)OC3 (stereo unspecified) | -1.57
8 | Cc1cc(O)c(C)c2c1Oc1c(C)c(O)cc(C)c1C(=O)O2 | -6.49
9 | Nc1ccc(-c2nc3ccc(-c4nc5ccc(N)cc5[nH]4)cc3[nH]2)cc1 | -0.879
10 | COc1cc(C(=O)N2CCC(N3CCN(C)CC3)CC2)ccc1Nc1ncc2c(n1)N(C)c1ccccc1C(=O)N2C | 8.88
11 | Cc1ccc(/C(=C\CN2CCCC2)c2ccccn2)cc1 | 1.6
12 | O=C(Nc1ccccc1)c1cc([N+](=O)[O-])ccc1Cl | -1.03
13 | CNCCC(Oc1ccccc1OC)c1ccccc1 (stereo unspecified) | 1.09
14 | COc1cc(/C=C/C(=O)O[C@H]2CC[C@]34CC35CC[C@]3(C)[C@@H](C(C)CCC=C(C)C)CC[C@@]3(C)C5CCC4C2(C)C)ccc1O (stereo partly specified) | -1.25
15 | COc1cc(C(C)/C=C(/C)CC(=O)O)oc(=O)c1C (stereo unspecified) | 0.462 ± 0.48
16 | CCC(=O)OCC1=CCCC2C1(C)CCC(C)C2(C)CCC(C)CC(=O)O (stereo unspecified) | 0.255
17 | COC1CC(O[C@H]2CC[C@]3(C)C4CC[C@@]5(C)C(=O)[C@]4(CC[C@@H]3C2)CC[C@@H]5C2=CC(=O)OC2)OC(C)C1OC1OC(COC2OC(CO)C(O)C(O)C2O)C(O)C(O)C1O (stereo partly specified) | 0.241
18 | O=C1NN(C(=O)Nc2ccc(Br)cc2)[C@@H](c2ccccc2)[C@@H]1c1ccccc1 | 1.43
19 | COc1ccc(C(=O)/C=C/c2ccccc2)cc1 | 3.14
20 | O=C(Nc1nc2ccc(NC(=O)C34C[C@H]5C[C@@H](C3)C[C@@H](C4)C5)cc2s1)c1ccccc1 | -4.79
21 | CC(C)C12CC1C(C)(O[C@@H]1O[C@H](CO)[C@@H](O)[C@H](O)[C@H]1O)CC2=O (stereo partly specified) | 1.52

Row | SMILES | cell shape (Z-score)
22 | COC1=CC(=O)CC(C)C12Oc1cc(OC)cc(O)c1C2=O (stereo unspecified) | 1.27
23 | Nc1ncnc2c1c(-c1cccc(OCc3ccccc3)c1)cn2[C@H]1C[C@H](CN2CCCC2)C1 | 6.27
24 | C/C=C/C#CC#C[C@@H](O[C@@H]1O[C@H](CO)[C@@H](O)[C@H](O)[C@H]1O)[C@H](O)/C=C/CCCO | -5.71
25 | CC(C)(C)CC(C)(C)c1ccc(O)c(-n2nc3ccccc3n2)c1 | -0.381
26 | CNCCC(Oc1ccc(C(F)(F)F)cc1)c1ccccc1 (stereo unspecified) | -4.88
27 | CC(=O)O[C@@H]1CC2C(C)(C)C(=O)C3OC3[C@]2(C)C2CC[C@@]3(C)[C@H](c4ccoc4)OC(=O)C4OC43[C@@]21C (stereo partly specified) | -1.17
28 | O=C(O)CCCN1C(=O)c2cccc3cccc(c23)C1=O | 1.83
29 | CNCC[C@@H](Oc1ccccc1C)c1ccccc1 | 0.617
30 | CCc1cc(C(C)=O)c(O)cc1OCCCCCC(C)(C)c1nnn[nH]1 | 1.49
31 | Cc1ccc2ccc3ccc(C)nc3c2n1 | 3.48
32 | COc1c(OC)c(O)c2c(=O)c(O)c(-c3ccccc3)oc2c1OC | 4.23
33 | CC(C)CC1NC(=O)C(C)NC1=O (stereo unspecified) | -5.83
34 | CCOc1cc(/C=C(/C#N)C(N)=O)cc(CSc2ccccc2)c1O | 2.62
35 | CO[C@@]12[C@@H]3NC3CN1C1=C(C(=O)C(N)=C(C)C1=O)[C@@H]2COC(N)=O (stereo partly specified) | -5.51
36 | CCC1(c2ncc[nH]2)Cc2ccccc2O1 (stereo unspecified) | 1.92
37 | CO[C@@H]1CC(OC2CCC3(C)C(CCC45CCC(C6=CC(=O)OC6)C(C)(CCC43)C5=O)C2)O[C@H](C)[C@@H]1O[C@@H]1O[C@H](CO[C@@H]2O[C@H](CO)[C@@H](O)[C@H](O)[C@H]2O)[C@@H](O)[C@H](O)[C@H]1O (stereo partly specified) | 1.71
38 | C[C@@H]1O[C@@H](O[C@@H]2[C@@H](O)[C@H](O[C@@H]3[C@@H](O)[C@@H](O)[C@H](O[C@H]4[C@H](OC(=O)[C@]56CCC(C)(C)C[C@H]5C5=CCC7[C@@]8(C)C[C@H](O)[C@H](O[C@@H]9O[C@H](C(=O)O)[C@@H](O)[C@H](O)[C@H]9O)[C@@](C)(CO)C8[C@H](O)C[C@@]7(C)[C@]5(C)C[C@H]6O)OC[C@H](O)[C@@H]4O)O[C@H]3C)OC[C@H]2O)[C@H](O)[C@H](O)[C@H]1O (stereo partly specified) | 0.295
39 | C[C@@H]1CN([C@H](C)CO)S(=O)(=O)c2ccc(C#Cc3ccncc3)cc2O[C@H]1CN(C)C(=O)Nc1ccc2c(c1)OCO2 | 3.81
40 | NC(COCc1ccccc1)C(=O)O (stereo unspecified) | 1.15
41 | O=C(/C=C/c1ccc(O)cc1)CC(=O)/C=C/c1ccc(O)cc1 | -1.34
